PG9 Ab binder – binders of HIV-1 gp120 antibody PG9, primary screen, biochemical, TR-FRET. HIV-1 gp120 / PG9 antibody interaction. actives 0.43% (n = 360,000). AID 624416, 2012. inhibition, % at 6.7 µM. TR-FRET gp120-PG9 antibody binding; in the data active means inhibition above about 8.5%
GAA850 FXN act – FXN promoter activators, primary screen, cell-based, luciferase luminescence, HEK293 lucGAA850; HEK293 lucGAA850 FXN promoter luciferase reporter, 24 h; percent of 10 µM SAHA response; activation, % at 6 µM; actives 0.56% (n = 360,000); AID 540364, 2011;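 active means activation above the average of all compounds screened plus 3 SD, cutoff fixed separately per campaign, cut at about 7.5% in these data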;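 further: 0% = DMSO wells and 100% = 10 µM SAHA wells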
SMARCA2 act – SMARCA2 (BRM) function activators, primary screen, cell-based, luminescence, high throughput. MG213 cells, MMTV-luciferase reporter, dexamethasone, overnight. activation, % at 9.1 µM. actives 1% (n = 370,000). AID 652017, 2013; in the data active means activation above about 7.8%;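 further: 0% = vehicle wells and 100% = reference activator wells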
HSP90 refold inh – HSP90 inhibitors, primary screen, cell lysate, luminescence; actives 0.91% (n = 290,000); Rabbit reticulocyte lysate, luciferase refolding luminescence, 3 h; Heat shock protein HSP 90 (rabbit reticulocyte lysate; luciferase refolding); inhibition, % at 5.6 µM;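 active means inhibition above the screen-wide mean plus 3 SD, computed separately per campaign, cut at about 16% in these data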;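 further: 0% = DMSO wells and 100% = 60 µM geldanamycin wells; inhibitors lower the luminescence because luciferase stays unfolded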
AI-2 QS modul – Vibrio harveyi AI-2 quorum sensing modulators, primary screen, JMH597 strain, luminescence/OD600 ratio | Vibrio harveyi JMH597 AI-2 luminescence/OD600 ratio, 9 h; stronger effect = lower value; strain lacks LuxN and CqsS sensors; 0 = neutral-control median | activity change, % at 7.5 µM | actives 0.4% (n = 300,000); in the data active means activity change below about -75%, passing the limit was not always enough; inconclusive means no clear call, values can overlap the other calls;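 further: luminescence divided by OD600 gain over 9 h not by final OD600 alone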
HSF1 inh – HSF1 inhibitors in luciferase reporter cells, primary screen, cell-based, NIH3T3, luminescence; AID 2098, 2009; NIH3T3-HGL HSE-luciferase, MG132-induced, luminescence 8 h; stronger effect = lower value; activity change, negative = inhibition, % at 7.5 µM (by protocol); actives 0.77% (n = 300,000);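 active means more than half of replicate wells show activity change below -50%, luminescence cut by over half; inconclusive means some wells, but at most half, below -50%; inactive means no replicate well below -50%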;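 further: luciferase reports HSF-1 transcriptional activity via heat shock element; 0% = median of DMSO wells and -100% = zero luminescence signal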
Starred values were filed as active, the others as inactive. In the library only some 3.4% were active in any assay of this set; here they are far more common.

Results for O=c1nc2n(c3ncccc13)CCC2 ?
PG9 Ab binder: 0.1; GAA850 FXN act: 0.3; SMARCA2 act: 3.0; HSP90 refold inh: 16.5*; AI-2 QS modul: 9.9; HSF1 inh: -7.8

How did CN(C)c1ccc(N(C)C)c(C(O)(c2ccccc2)c2ccccc2)c1 do in these assays?
PG9 Ab binder: -1.5; SMARCA2 act: -0.6

What do the screens show for `CCOC(=O)C1=NOC(C(C)=O)(C(=O)Nc2cc(C)cc(C)c2)C1` (stereo unspecified)?
SMARCA2 act: -2.4

How did CN(C(=O)OC(C)(C)C)c1ccc(-c2nc3ccccc3s2)cc1 do in these assays?
PG9 Ab binder: -0.1; GAA850 FXN act: -13.7; SMARCA2 act: -8.0; AI-2 QS modul: 16.2; HSF1 inh: -93.2*

How did Clc1ccccc1CSc1nnc(-c2ccncc2)o1 do in these assays?
PG9 Ab binder: 1.5; GAA850 FXN act: 3.2; SMARCA2 act: 1.9; HSP90 refold inh: -0.8; AI-2 QS modul: -31.5; HSF1 inh: 8.8

How did CCCN1C(=O)/C(=C/c2ccncc2)SC1=S do in these assays?
PG9 Ab binder: -1.1; GAA850 FXN act: 2.2; SMARCA2 act: 0.3; HSP90 refold inh: -1.5; AI-2 QS modul: 10.4; HSF1 inh: -6.6

What do the screens show for `Cc1ccc(C(=O)OCn2ncc(Cl)c(Cl)c2=O)cc1`?
PG9 Ab binder: -1.9; GAA850 FXN act: -16.9; SMARCA2 act: -10.0; HSP90 refold inh: -0.6; AI-2 QS modul: 28.6; HSF1 inh: -93.6*

What do the screens show for `C[C@H](CO)N1C[C@H](C)[C@@H](CN(C)Cc2cccnc2)Oc2ncc(-c3cccc(C#N)c3)cc2C1=O`?
PG9 Ab binder: -1.2; GAA850 FXN act: 0.5; SMARCA2 act: -0.5

Results for CCn1c(SCC(=O)Nc2oc(C)c3c(C)n[nH]c(=O)c23)nc2sc(C)c(C)c2c1=O ?
GAA850 FXN act: -0.1; HSF1 inh: -71.3*

What do the screens show for `CN(C)c1ccc(/C=N/NS(=O)(=O)c2ccc(Br)cc2)cc1`?
PG9 Ab binder: -1.6; GAA850 FXN act: 2.1; SMARCA2 act: -2.9; HSP90 refold inh: -2.3; AI-2 QS modul: -91.7*; HSF1 inh: 7.5

How did CCOC(=O)c1ccc(NC(=O)Cn2ncc(Cl)c(Cl)c2=O)cc1 do in these assays?
PG9 Ab binder: -2.2; GAA850 FXN act: -12.8; SMARCA2 act: -10.7; HSP90 refold inh: 3.0; AI-2 QS modul: -95.6*; HSF1 inh: -93.5*

What do the screens show for `COc1ccc(/C=C/C(=O)NC(=S)NCCc2ccc(OC)c(OC)c2)cc1`?
PG9 Ab binder: -0.5; GAA850 FXN act: 1.2; SMARCA2 act: 0.1; HSP90 refold inh: -0.5; AI-2 QS modul: 40.9; HSF1 inh: -61.4*

Results for Cc1csc(NC(=O)c2sccc2C)n1 ?
PG9 Ab binder: 1.1; GAA850 FXN act: 3.5; SMARCA2 act: 4.4; HSP90 refold inh: 1.8; AI-2 QS modul: 10.9; HSF1 inh: 22.6

Results for C[C@@H]1CN([C@H](C)CO)C(=O)CCCn2nncc2CO[C@@H]1CN(C)C(=O)Nc1ccccc1 ?
PG9 Ab binder: 1.7; SMARCA2 act: -2.8

Results for Cc1cccc2sc(NNC(=O)C3COc4ccccc4O3)nc12 (stereo unspecified) ?
PG9 Ab binder: 4.1; GAA850 FXN act: 2.2; SMARCA2 act: -2.5; HSP90 refold inh: -3.9; AI-2 QS modul: 13.8; HSF1 inh: -86.8*

Results for Cc1cc(-c2nc(-c3ccc(C(C)(C)C)cc3)no2)no1 ?
PG9 Ab binder: -0.7; GAA850 FXN act: 3.9; SMARCA2 act: 4.4; HSP90 refold inh: -4.7; AI-2 QS modul: 15.3; HSF1 inh: 14.9

What do the screens show for `COc1ccc(N2C[C@@]3(O)CC[C@@H](O)[C@@H](OC)[C@@H]3[C@@]2(C)[C@H](O)CC=C(C)C)cc1`?
PG9 Ab binder: 1.2; SMARCA2 act: 2.8

How did CCCNC(=O)C[C@H]1CC[C@H]2[C@@H](COc3ccc(NC(=O)Nc4ccccc4)cc3C(=O)N2C)O1 do in these assays?
SMARCA2 act: -1.0

Results for Cc1cccc(C(=O)O/N=C(\N)c2cccc([N+](=O)[O-])c2)c1 ?
GAA850 FXN act: 4.1; HSP90 refold inh: -1.2; AI-2 QS modul: 6.2; HSF1 inh: 39.1

Results for O=C(C1CCCN(S(=O)(=O)c2ccc(Cl)cc2)C1)N(Cc1cccs1)C1CC1 (stereo unspecified) ?
PG9 Ab binder: 0.1; GAA850 FXN act: -2.1; SMARCA2 act: 0.2; HSP90 refold inh: 0.3; AI-2 QS modul: -0.5; HSF1 inh: -65.3*

Results for CCOc1ccccc1NC(=O)CSc1nc(N)c(C#N)cc1C#N ?
PG9 Ab binder: 66.3*; GAA850 FXN act: 3.4; SMARCA2 act: 0.4; HSP90 refold inh: 3.3; AI-2 QS modul: 15.6; HSF1 inh: 4.4

How did Cc1nc(NC(=O)CSc2nnc(C3CC3)n2C)sc1C(=O)N(C)C do in these assays?
PG9 Ab binder: -1.9; GAA850 FXN act: -0.4; SMARCA2 act: -1.3; HSP90 refold inh: 1.5; AI-2 QS modul: 7.0; HSF1 inh: -7.9

Results for Cc1cccc(NC(=S)NC(=O)/C=C/c2ccco2)c1 ?
PG9 Ab binder: 0.9; GAA850 FXN act: -1.5; SMARCA2 act: -0.1; HSP90 refold inh: 2.0; AI-2 QS modul: -6.5; HSF1 inh: 0.6

How did COC(=O)c1ccc(OCCOc2ccccc2)cc1 do in these assays?
PG9 Ab binder: 0.2; GAA850 FXN act: 3.0; SMARCA2 act: 6.8; HSP90 refold inh: -3.4; AI-2 QS modul: -75.7*; HSF1 inh: 14.9

How did C/C(=N\NS(=O)(=O)c1ccccc1)c1ccc2c(c1)OCCO2 do in these assays?
PG9 Ab binder: -2.5; GAA850 FXN act: 5.1; SMARCA2 act: 0.9; HSP90 refold inh: -4.5; AI-2 QS modul: 12.0; HSF1 inh: -56.3*

What do the screens show for `C=CCNc1cccc2c1S(=O)(=O)N[C@@H](CC(C)C)CO2`?
PG9 Ab binder: 0.0; SMARCA2 act: 1.2

What do the screens show for `Cc1[nH]c2ccccc2c1CC(=O)Nc1ccc(Nc2cccnc2)c(-c2ccc(OC(F)(F)F)cc2)c1`?
PG9 Ab binder: -0.9; SMARCA2 act: -4.3

How did CCCCC1=CC2=C(c3ccco3)C(=O)C(C)(OC(=O)c3ccc(OC)cc3)C(=O)C2=CN1CC(C)C (stereo unspecified) do in these assays?
PG9 Ab binder: 37.1*; GAA850 FXN act: 0.0; SMARCA2 act: 0.6; AI-2 QS modul: 14.4; HSF1 inh: -0.2

Results for O=C(Nc1cccc(-c2ccc(F)cc2)c1)C1CCCN(C(=O)c2cscn2)C1 (stereo unspecified) ?
PG9 Ab binder: -0.3; GAA850 FXN act: -0.1; SMARCA2 act: 1.6; HSP90 refold inh: -3.2; AI-2 QS modul: 19.3; HSF1 inh: -71.0*

How did O=C(Nc1cccc(-c2nc3ccccc3s2)c1)C1=COCCO1 do in these assays?
PG9 Ab binder: -1.4; GAA850 FXN act: 4.1; SMARCA2 act: 2.3; HSP90 refold inh: -1.5; AI-2 QS modul: 16.6; HSF1 inh: 10.4

High-throughput results as filed in PubChem BioAssay.
